The values below come from PubChem BioAssay.

Active and inactive are the calls of the source. Unless noted, how the calls were made is not given here.

A short description of assay [1]: HepG2 liver cancer cell viability effects, profiling panel, resazurin fluorescence, 24 h, PK04 Diversity Set (AID 1172). Further: test concentration not given here. The following applies: higher = more signal.
Assay [2] in a line: basal S. cerevisiae growth modulation, no modifier, primary screen, OD600, strain BY4716, 24 h, basal condition (AID 1173). As to conditions: OD600, 24 h, higher = more signal, called active from +8 up or from −8 down.
A short description of assay [3]: MM1S myeloma cell viability, profiling panel, resazurin fluorescence, basal, 24 h, PK04 Diversity Set (AID 1174).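 Further: MM1S multiple myeloma cell line; test concentration not given here.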 As to conditions: higher = more signal, called active from +8 up or from −8 down. For orientation: Resazurin is reduced to fluorescent resorufin, in cell work by metabolically active cells.
Assay [4] deals with Dihydroorotate dehydrogenase (quinone), mitochondrial (Plasmodium falciparum (isolate 3D7)) (UniProt Q08210). The assay can be described thus: PfDHODH enzyme inhibitors, primary screen, biochemical, C-terminal His tag, absorbance 600 nm (AID 1175).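 Further: recombinant parasite enzyme with a five histidine tag at its C terminus; test concentration not given here.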 As to conditions: DCIP absorbance 600 nm, higher = more signal, called active from +8 up or from −8 down.
Sequence of Dihydroorotate dehydrogenase (quinone), mitochondrial (Plasmodium falciparum (isolate 3D7)) (Q08210 whole entry, looked up): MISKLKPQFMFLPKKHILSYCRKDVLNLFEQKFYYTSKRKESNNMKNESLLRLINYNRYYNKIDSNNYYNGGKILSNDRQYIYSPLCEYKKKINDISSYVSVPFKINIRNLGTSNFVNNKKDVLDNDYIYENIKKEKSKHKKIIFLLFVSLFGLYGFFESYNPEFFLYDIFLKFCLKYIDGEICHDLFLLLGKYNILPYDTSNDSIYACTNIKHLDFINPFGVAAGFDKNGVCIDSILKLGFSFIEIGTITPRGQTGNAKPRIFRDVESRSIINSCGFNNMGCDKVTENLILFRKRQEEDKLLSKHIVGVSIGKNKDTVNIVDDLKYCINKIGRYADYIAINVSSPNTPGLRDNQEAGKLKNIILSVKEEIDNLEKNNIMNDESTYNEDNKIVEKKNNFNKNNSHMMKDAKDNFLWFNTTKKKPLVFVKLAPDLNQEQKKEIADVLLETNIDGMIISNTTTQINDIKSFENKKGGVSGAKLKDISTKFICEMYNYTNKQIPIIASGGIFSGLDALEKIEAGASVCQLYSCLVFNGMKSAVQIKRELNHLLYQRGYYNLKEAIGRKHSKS
Assay [5] in a line: P. aeruginosa biofilm formation inhibitors, primary screen, strain PAO1, LB-PBS medium, absorbance 600 nm (AID 1176). Further: test concentration not given here. As to conditions: P. aeruginosa PAO1 growth/biofilm, A600, 12 h; higher = more signal.
Assay [6] can be described thus: S. cerevisiae RM11-1a growth modifiers, primary screen, strain RM11-1a, OD600, basal, 24 h (AID 1177).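 Further: cultures grown under basal conditions with no added stressor; test concentration not given here.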 As to conditions: OD600, 24 h, higher = more signal, called active from +8 up or from −8 down.
Assay [7] in a line: E. coli acrAB mutant growth effects, primary screen, E. coli filamentation inducers, strain DRC39, OD650, 24 h (AID 1178).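 Further: growth measured as culture turbidity by optical density at 650 nm; test concentration not given here.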 The following applies: higher = more signal, called active from +8 up or from −8 down.
Assay [8] can be described thus: E. coli acrAB mutant growth effects, primary screen, E. coli filamentation inducers, strain DRC39, OD650, 48 h (AID 1179).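 Further: screen aims at cell division blockers that make cells filament.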 As to conditions: E. coli DRC39 delta-acrAB growth, higher = more signal, called active from +8 up or from −8 down.
Assay [9] is described as follows: RPMI8226 myeloma cell viability, profiling panel, resazurin fluorescence, basal, 24 h, PK04 Diversity Set (AID 1180).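 Further: RPMI8826 multiple myeloma cell line at 5000 cells per well; test concentration not given here.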 As to conditions: higher = more signal.
Assay [10] deals with E3 ubiquitin-protein ligase XIAP (Homo sapiens) (UniProt P98170). Nature of the assay: XIAP binders, primary screen, biophysical, small-molecule microarray, fluorescence 635 nm (AID 1181).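 Further: score merges 667 nm emission and signal to noise over triplicate slides.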 As to conditions: small-molecule microarray binding, higher = more signal.
Sequence of E3 ubiquitin-protein ligase XIAP (Homo sapiens) (P98170 whole entry, looked up): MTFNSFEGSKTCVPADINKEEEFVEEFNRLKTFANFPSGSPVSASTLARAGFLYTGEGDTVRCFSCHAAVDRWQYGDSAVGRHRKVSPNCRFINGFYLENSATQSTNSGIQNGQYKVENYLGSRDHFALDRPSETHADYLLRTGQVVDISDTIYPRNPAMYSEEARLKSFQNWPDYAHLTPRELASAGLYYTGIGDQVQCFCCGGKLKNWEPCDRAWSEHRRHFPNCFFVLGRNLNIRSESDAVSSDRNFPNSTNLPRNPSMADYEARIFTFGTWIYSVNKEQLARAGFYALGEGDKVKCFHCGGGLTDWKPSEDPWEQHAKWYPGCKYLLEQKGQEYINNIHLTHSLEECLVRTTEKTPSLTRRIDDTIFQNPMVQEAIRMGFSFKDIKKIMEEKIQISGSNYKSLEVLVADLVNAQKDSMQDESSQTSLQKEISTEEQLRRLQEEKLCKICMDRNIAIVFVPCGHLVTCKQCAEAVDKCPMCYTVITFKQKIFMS

Regarding `COc1ccc([Si](C)(C)[C@H]2[C@H](CCO)O[C@@]3(C(=O)N(Cc4cccc(N5CCOC5=O)c4)c4ccccc43)[C@@H]2C)cc1`, the z-score in [1] is -1.55; in assay [2], 1.34 (inactive); in [3], -4.67 (inactive); in assay [5] it was 2 (inactive); in [6], 4.7 (inactive); in [7], 0.803 (inactive). Besides, the z-score in [8] is 0.113 (inactive); in [9] it was -3.21. The composite z-score was -0.287 (inactive) in assay [4] and -0.0755 in [10].
As for `COC(=O)C(CC#Cc1ccc2c(c1)[C@]1(C(=O)N2)[C@H](c2ccc(OCCO)cc2)N2[C@H](c3ccccc3)[C@H](c3ccccc3)OC(=O)[C@H]2[C@@H]1C(=O)O)C(=O)OC`, the z-score in [1] was 0.669; in assay [2] it was 0.156 (inactive); in assay [3], 1.09 (inactive); in assay [5], 2.28 (inactive); in [6] it was 1.48 (inactive); in assay [7], 1.29 (inactive). Further, the z-score in [8] was 1.33 (inactive); in assay [9] it was 0.749. In addition, the composite z-score is -16.3 (active) in assay [4] and -0.194 in [10].
Regarding `C=CC[C@]1(C(=O)N2CCOCC2)N=C(c2ccc(OCCCO)cc2)O[C@H]1c1ccccc1CN=[N+]=[N-]`, the z-score in [1] is -0.744; in [2], -0.33 (inactive); in [3], -0.574 (inactive); in [5] it was -0.497 (inactive); in [6] it was 0.301 (inactive); in assay [7] it was -0.186 (inactive). Further, the results for the z-score in assay [8] and in assay [9] were 0.0726 (inactive) and -1.03, respectively. Further, the composite z-score in [4] is 0.155 (inactive); in assay [10], 0.208.
In the case of `CCCC[C@H]1OB(O)C[C@H]2C1=C(COc1ccccc1)Cn1c(=O)n(-c3ccccc3)c(=O)n12`, the z-score is -0.0243 in [1]; -6.02 (inactive) in assay [2]; -0.0638 (inactive) in assay [3]; 0.294 (inactive) in assay [5]; 0.458 (inactive) in [6]; 0.232 (inactive) in [7]. In addition, the z-score in [8] was 0.0306 (inactive); in assay [9], -0.0851. Besides, the composite z-score is -2.51 (inactive) in assay [4] and -0.327 in [10].
On to `CC(C)CNC(=O)[C@@]1(c2ccc([N+](=O)[O-])cc2)CC(=O)N(C(C)C)[C@@H]1c1ccc(CO)cc1`, for which the z-score in assay [1] was -0.0273; in [2], -0.78 (inactive); in assay [3], 1.23 (inactive); in [5], -0.301 (inactive); in assay [6] it was -0.738 (inactive); in [7], 0.474 (inactive). The z-score in assay [8] is 1.53 (inactive); in assay [9], 1.37. The composite z-score is 1.14 (inactive) in assay [4] and -0.13 in assay [10].
For `COCCOC(=O)N1C(=O)[C@@]2(c3cc(C#CCCO)ccc31)[C@H](C(=O)NC[C@H](O)c1ccccc1)[C@H]1C(=O)O[C@H](c3ccccc3)[C@H](c3ccccc3)N1[C@@H]2c1ccccc1OCCO`, the z-score is 0.446 in assay [1]; 0.446 (inactive) in assay [2]; 0.0837 (inactive) in assay [3]; 1.12 (inactive) in assay [5]; 1.88 (inactive) in [6]; 0.136 (inactive) in assay [7]. The results for the z-score in assay [8] and in assay [9] were 0.259 (inactive) and -0.135, respectively. The composite z-score in assay [4] was 0.246 (inactive); in assay [10] it was 0.0593.
For `COC(=O)[C@@]1(Cc2ccccc2N=[N+]=[N-])N=C(c2ccc(OCCCO)cc2)O[C@H]1c1ccccc1`, the z-score was -4.36 in assay [1]; -0.642 (inactive) in [2]; -7.63 (inactive) in assay [3]; 0.77 (inactive) in [5]; 1.76 (inactive) in [6]; 0.044 (inactive) in assay [7]. Besides, the results for the z-score in assay [8] and in assay [9] were -1.12 (inactive) and -7.12, respectively. Besides, the composite z-score in [4] was 1.66 (inactive); in assay [10], 0.0472.
On to `COCCOC(=O)N1C(=O)[C@@]2(c3cc(C#CCCO)ccc31)[C@H](c1ccc(OCCO)cc1)N1[C@H](c3ccccc3)[C@H](c3ccccc3)OC(=O)[C@H]1[C@@H]2C(=O)N1CCc2cc(OC)c(OC)cc2C1`, for which the z-score in assay [1] was -0.398; in [2], 1.28 (inactive); in assay [3], -1.24 (inactive); in [5], 1.64 (inactive); in [6], 3.35 (inactive); in [7], 0.154 (inactive). Also, the results for the z-score in assay [8] and in assay [9] were 0.554 (inactive) and 0.908, respectively. Moreover, the composite z-score in assay [4] is -1.02 (inactive); in [10] it was -0.102.
Consider `CO[C@H]1O[C@H](CO)[C@@H](OC(=O)Nc2ccc(C(F)(F)F)cc2)[C@H](OC(=O)Nc2ccccc2)[C@H]1OC(=O)Nc1ccccc1`, for which the z-score was -5.15 in [1]; 0.0673 (inactive) in [2]; -6.47 (inactive) in [3]; -0.276 (inactive) in assay [5]; 2.72 (inactive) in assay [6]; 0.201 (inactive) in [7]. Also, the z-score was -1.17 (inactive) in [8] and -6.11 in assay [9]. For the same compound, the composite z-score in assay [4] was 0.0214 (inactive); in assay [10], 0.166.
Turning to `C=CCC(OC(C)=O)[C@@H]1[C@@H](N(Cc2ccc(-c3ccccc3)cc2)C(=O)Cc2ccc(OC)cc2)c2cc(OCCCO)ccc2N1C(=O)c1ccc(-c2ccccc2)cc1` (stereo not given in full), the z-score in assay [1] was 0.192; in assay [2], -1.13 (inactive); in [3] it was 0.833 (inactive); in [5], -0.24 (inactive); in [6], -0.754 (inactive); in [7], 1.57 (inactive). In addition, the z-score in [8] is 0.807 (inactive); in [9] it was 0.989. The composite z-score in [4] was -0.0887 (inactive); in assay [10] it was 0.233.
`O=C(N1CCOCC1)[C@@]1(CCS(=O)(=O)c2ccccc2)COC(c2ccc(OCCCO)cc2)=N1`: the z-score is 0.0754 in [1]; 0.0036 (inactive) in assay [2]; -0.262 (inactive) in [3]; 0.193 (inactive) in [5]; 0.0216 (inactive) in assay [6]; -0.0668 (inactive) in assay [7]. For the same compound, the z-score in assay [8] was 0.589 (inactive); in assay [9] it was -0.387. For the same compound, the composite z-score in assay [4] was 0.0576 (inactive); in assay [10], -0.02.
For the compound `CC(C)NC(=O)[C@@]1(Cc2ccccc2I)c2ccccc2C(=O)N(Cc2ccccc2C(F)(F)F)[C@H]1c1ccc(CO)cc1`, the z-score was 0.406 in assay [1]; 0.835 (inactive) in assay [2]; 1.09 (inactive) in assay [3]; 0.82 (inactive) in assay [5]; -0.272 (inactive) in assay [6]; 0.52 (inactive) in assay [7]. For the same compound, the z-score in [8] is -0.319 (inactive); in assay [9], 0.508. In addition, the values for the composite z-score in assay [4] and in assay [10] were -0.327 (inactive) and -0.206, respectively.
